Pf Dd2 growth – inhibitors of Plasmodium falciparum Dd2 growth | P. falciparum Dd2 growth, SYBR Green, 72 h | Potency, µM (highest dose often 28.9 µM), for inactives: top-dose activity, negative = inhibition, usual class: inhibitors | 120,000 tested, 4.3% active; active means well fitted inhibition curve with a large enough effect;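 further: plate controls were DMSO vehicle for no effect and reference drug for full effect; nearly all actives have a fitted effect of over 65% in size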
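Readout: SYBR Green fluorescence, 485 nm excitation, 535 nm emission, after ~16 h lysis at 37C. Before that, Dd2-infected red cells (2.5% hematocrit) grew 72 h with compound, 29 uM top final concentration.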
Numbers without * were called inactive; i = inactive; ! = a repeat was not active; [ ] = remark or other dose. This excerpt belongs to a sample that is enriched for hits. Potency means the concentration at half of the fitted maximal effect.

SMILES	Pf Dd2 growth
COc1ccc(NC(=O)N2CCC3(CC2)N(CC2CC2)C(=O)CS3=O)cc1 (configuration not stated)	-7.6%
O=C(O)CC1COCCN1Cc1ccsc1 (configuration not stated)	5.0%
CCCNC(=O)N1CCC(c2nc(CCOCC3CCOCC3)no2)C1 (configuration not stated)	3.4%
CCOC(=O)c1cnc2c(C(F)(F)F)cccc2c1Nc1cccc(C(=O)OC)c1	2.82µM*
COCC(=O)NC[C@@H]1C=C(C)[C@H](Cc2nc3ccc(Cl)cc3[nH]2)C[C@H]1C(C)C	2.51µM*
C=CCOC(=O)Nc1nc2c(s1)C[C@@H]1[C@](C)(CO)[C@H](O)CC[C@@]1(C)[C@@H]2CC(=O)NC(C)C	-9.3%
Cn1ncc(N2CCN(CC3(O)CNCCOC3)CC2)cc1=O (configuration not stated)	-3.8%
Cc1ccc(Cl)cc1Nc1nn2c(=O)c3ccc(C(=O)NCc4cccs4)cc3nc2s1	i
CN(Cc1ccccc1)Cc1cc(CC2(NCc3ccc(F)cc3)COC2)no1	i
Cc1ccc(CNC(=O)N2C[C@@H](F)C[C@H]2C(=O)N2CCCCC2)cc1	i
CNC(=O)[C@@H]1CN(C(=O)NCc2cccc(OC)c2)C[C@H]1c1n[nH]c(C)n1	2.0%
CCOc1ccccc1CN1CCC2(CCN(C(=O)C3CC3)CC2)Oc2ccccc21	-30.2%
CC(C)C12CN3CC(C(C)C)(CN(C1)C3c1ccc(Cl)cc1)C2=O (configuration not stated)	-12.9%
Cc1cccc(-c2noc([C@@H]3C[C@@H](O)CN3Cc3ncc[nH]3)n2)c1	i
Cc1ccc(-c2csc(-c3c(N)c(C(=O)c4ccc5c(c4)OCO5)n4ccccc34)n2)cc1C	i
CCOCCCNC(=O)N1Cc2ccccc2OC2(CCN(C)CC2)C1	i
O=C(O)COCC(=O)N[C@H]1CCN2C(=O)c3cc(/C=C/c4ccccc4)ccc3NC(=O)[C@H]12	-6.3%
CCCC(=O)N1CCc2cc(OC)c(OC)cc2C1COc1ccc2c(C)cc(=O)oc2c1 (configuration not stated)	7.08µM*
COc1ccc(NC(=O)c2c(NCc3ccc(OC)c(OC)c3OC)sc3c2CCC3)c(OC)c1	10µM*
O=C(CC1CCN(S(=O)(=O)c2cccc(F)c2)C1)NCc1ccccc1 (configuration not stated)	-5.7%
Cc1ccc(NC(=O)c2ccc3c(c2)N(S(C)(=O)=O)CC3)c(C)c1	i
Cc1ccccc1-c1nc(-c2c(C)noc2C)cc2cc(CO)oc12	-29.9%[44.1 µM]
CN(C)[C@@H]1CN(C(=O)c2cccc(C#N)c2)C[C@H]1CO	9.2%
CCCCOc1ccc(CNC(=O)c2ccc(-c3nc(CN4CCc5ccccc54)c(C)o3)cc2)cc1	-25.1%
CCNC(=O)N1CCCC1C(=O)Nc1ccccc1-c1ccc(OC)cc1 (configuration not stated)	5.6%
SMILES	Pf Dd2 growth
Cn1c(=O)c2c(-c3ccccc3Cl)n(Cc3ccc(Cl)cc3)cc2n(C)c1=O	-23.8%
O=C(C1CCOCC1)N1CCC(Oc2nccnc2N2CCOCC2)C1 (configuration not stated)	54.5%
CN(Cc1ccccc1)Cc1cc(C[C@@H]2CC[C@H](O)[C@@H](CN)O2)no1	i
O=C(C1CCCCC1)N1CCCC2(CC(c3cccnc3)=NO2)C1 (configuration not stated)	15.0%
COc1ccccc1C(=O)NC1CCN(c2cnn(CC3CC3)c(=O)c2)CC1	i
O=C(Cn1ncc2c3ccccc3n(Cc3ccccc3F)c2c1=O)N1CCCCCC1	10µM*
Cc1ccccc1N1Cc2c(NCc3ccccn3)ncnc2N(C)CC1=O	-11.1%
CCOc1ccccc1C1C(C(=O)Nc2ccccc2)=C(C)Nc2nc(-c3ccccc3)nn21 (configuration not stated)	-18.5%
CCOC(=O)c1sc2ccccc2c1S(=O)(=O)Nc1cccc(C(F)(F)F)c1	i
Cc1ccc(C(=O)NC2CCN(c3cc(-c4ccc(F)cc4)[nH]n3)C2)cc1C (configuration not stated)	12.6µM*
O=C(CC1CC1)N1CCC(Oc2cnc3c(ccn3-c3cncnc3)c2)CC1	i
COC1CCC12CCN(Cc1cccnc1)CC2 (configuration not stated)	i
FC(F)(F)CN1C2CCC1CN(c1cc(Cl)ncn1)C2	11.1%
COc1ccc(C(=O)N[C@H]2C[C@@H](Cc3cc(CN(C)C)on3)C2(C)C)cc1	-16.8%[44.1 µM]
CCC(C)c1ccc(OCC(=O)Nc2ccc(-c3nc4ncccc4o3)cc2)cc1 (configuration not stated)	10µM*
O=C([C@@H]1C[C@H](Oc2ccccc2)CN1C(=O)CC1CCCC1)N1CCCC1	i
Cc1ncc(C(=O)NC(c2ccccc2)c2nnc(N)s2)c(=O)[nH]1 (configuration not stated)	-0.9%
CC(C)Nc1ccnc(N2CCN(Cc3ccccc3F)C(CCO)C2)n1 (configuration not stated)	-22.4%
COc1cncc(CN2CC[C@@H]3OCC(=O)N(Cc4ccccc4)[C@H]3CC2)c1	-9.4%[44.1 µM]
COc1ccc(-c2noc(C(=O)O)c2[C@@H](C)NC(=O)c2cc(C)n(C)n2)cc1	3.16µM*
